Test results taken from PubChem BioAssay (NCATS).
Records with an inconclusive call do not appear. Values without a mark were called inactive. Active and inactive are the calls of the source. Calls come from the whole dose curve; as a rule, active = well fitted inhibition curve with a large enough effect; inconclusive = small, poorly fitted or top-dose-only effect; inactive = flat fitted curve, though single readings scatter. Where a SMILES comes first, the peptide text is derived from it. [ ]: non-standard residue; d: D form. ξ: configuration not given here. ξPhe(βξ-Me) = CC(c1ccccc1)C(N)C(=O)O; GABA = NCCCC(=O)O

Test: P-glycoprotein substrates identified in KB-8-5-11 adenocarcinoma cell line, qHTS therapeutic library screen (AID 1346987); note: nearly all actives have a fitted effect of over 65% in size
Settings: KB-8-5-11 (P-gp overexpressing) viability, CellTiter-Glo, 72 h; series mostly up to 44.5 µM; activity change, negative = cytotoxicity: at the top concentration
Procedure, shortened: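 KB-8-5-11, a colchicine-selected P-gp-overexpressing KB-3-1 subline, was grown without colchicine for the assay. Cells were seeded at 500 cells/well, dosed in concentration-response and incubated 72 h at 37 degree C, 5% CO2. Viability was read by CellTiter-Glo luminescence.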
% is set by controls: 0 for no effect and ±100 for the full control effect; potency is the fitted concentration of half-maximal effect.

SMILES | activity change, negative = cytotoxicity | Potency | outcome
C=CC1(C)CC(OC(=O)/C(C)=C\COC(C)=O)C(C(=C)C(=O)O)C(O)C1C(=C)CO (centres undefined) | 2.76% [at 17.3 µM] | – | –
CC(C)c1cc(CNc2nc(Nc3cc(C4CC4)[nH]n3)cc(N3CCN(C)CC3)n2)on1 | – | 5.8 µM (active) | –
CC(=O)C1=C(C)N(c2cccc(C(F)(F)F)c2)C(=O)N[C@H]1c1ccc(C#N)nc1 | -2.98% [at 9.29 µM] | – | –
COc1cc(/C=C/C(=O)O[C@H]2[C@H](O)[C@@H](CO)O[C@@]2(CO)O[C@H]2O[C@H](CO)[C@@H](O)[C@H](O)[C@H]2O)ccc1O | – | – | inactive [at 17.3 µM]
NCc1c[nH]c(=S)n1[C@@H]1CCc2c(F)cc(F)cc2C1 | 6.67% | – | –
CC(C)c1c2cc(-c3ccnc(NC4CCC(NC5CCOCC5)CC4)n3)ccc2nn1C (centres undefined) | – | 1.84 µM (active) | –
C=C(C(=O)O)C1CC(O)C2(C)CCCC(=C)C2C1 (centres undefined) | 9.08% | – | –
CC/C=C\[C@H](O)[C@H](O)C1=C(C)C(=O)[C@]2(O1)C(=O)N[C@@](OC)(C(=O)c1ccccc1)[C@@H]2O | – | – | inactive [at 17.3 µM]
c1cc(Nc2cc(C3CC3)[nH]n2)nc(Nc2ccc3nc[nH]c3c2)n1 | – | 6.51 µM (active) | –
CN(C)C/C=C/C(=O)Nc1cccc(C(=O)Nc2ccc(Nc3nccc(-c4cccnc4)n3)cc2)c1 | – | – | inactive
CC1COC2(OC3CC4C5CC(O[C@@H]6O[C@H](C)[C@@H](O[C@@H]7O[C@@H](C)[C@H](O)[C@@H](O)[C@H]7O)[C@H](O)[C@H]6O)C6CC(O)CCC6(C)C5CCC4(C)C3C2C)C(O)C1 (some centres undefined) | -1.08% [at 17.3 µM] | – | –
C=C1CCC2C(C)(COC(C)=O)CCCC2(C)C1CCC(C)CC(=O)O (centres undefined) | 7.67% | – | –
C=C(C)C1CCC(C)C12CC(O)C1(C)OC1C2OC(=O)C(N)CCC(=O)O (centres undefined) | 8.63% | – | –
CNS(=O)(=O)c1ccccc1Nc1nc(Nc2ccc(N3CCN(C)CC3)cc2OC)ncc1Cl | – | 0.651 µM (active) | –
COc1c/c(=C2\C=c3ccccc3=N2)[nH]/c1=C\c1[nH]c(C)cc1C | – | 1.16 µM (active) | –
Cc1[nH]c2ccccc2c1CCNC(=O)c1ccccc1F | -4.47% | – | –
O=C(O)c1ccc(CN2CCC(CN[C@@H]3C[C@H]3c3ccccc3)CC2)cc1 | -1.3% | – | –
COc1c2c(c(C)c3c1C(=O)OC3)OC1(C)CC(O)C34OC(OC)(CC(OC(C)=O)C3(C)C1C2)OC4(C)C (centres undefined) | 7.36% [at 17.3 µM] | – | –
C=C1CN(Cc2ccc(C(=O)Nc3ccccc3N)cc2)C(=O)c2ccccc21 | – | 1.3 µM (active) | –
CC(C)N(CCCCOCC(=O)NS(C)(=O)=O)c1cnc(-c2ccccc2)c(-c2ccccc2)n1 | – | – | inactive

SMILES | activity change, negative = cytotoxicity | Potency | outcome
C/C=C/C=C/C=C/C(=O)OC1C=C(C=O)C(O)(C(=O)O)C2(C)CCCC(C)(C)C12 (centres undefined) | 4.71% [at 17.3 µM] | – | –
C[C@H]1O[C@@H](O[C@H]2CC[C@@]3(C)C(CC[C@]4(C)C3CC=C3C5CC(C)(C)CC[C@]5(C(=O)O)CC[C@]34C(=O)O)C2(C)C)[C@H](O)[C@@H](O)[C@@H]1O (some centres undefined) | 9.67% [at 17.3 µM] | – | –
NC(=O)c1cccc(-c2cc(OC(=O)NC3CCCCC3)ccc2O)c1 | -7.82% | – | –
C[C@@H]1O[C@@H](O[C@@H]2[C@@H](O)[C@@H](O[C@]3(CO)O[C@H](CO)[C@@H](O)[C@@H]3OC(=O)/C=C/c3ccc(O)cc3)O[C@H](CO)[C@H]2OC(=O)/C=C/c2ccc(O)cc2)[C@H](O)[C@H](O)[C@H]1O[C@@H]1O[C@@H](C)[C@H](O[C@@H]2OC[C@](O)(CO)[C@H]2O)[C@@H](O)[C@H]1O | 9.01% [at 9.29 µM] | – | –
CC1NC(=O)CCCNC(=O)C(Cc2c[nH]c3ccccc23)NC(=O)C(C)NC(=O)C(C(C)C)NC(=O)C(C(C)c2ccccc2)NC(=O)C(C(C)C)NC1=O (stereo not drawn) (cyclo([GABA]AV[ξPhe(βξ-Me)]VAW); configuration not given here) | 1.69% [at 17.3 µM] | – | –
C[C@@H]1O[C@@H](O[C@H]2[C@H](O)[C@@H](O[C@@H]3O[C@H](CO)[C@@H](O)[C@H](O[C@@H]4O[C@H](CO)[C@@H](O)[C@H](O)[C@H]4O)[C@H]3O)[C@H](O[C@H]3CC[C@@]4(C)C(=CC[C@@H]5C4CC[C@@]4(C)C5C[C@@H]5OC6(CC[C@@](C)(CO[C@@H]7O[C@H](CO)[C@@H](O)[C@H](O)[C@H]7O)O6)[C@@H](C)[C@@H]54)C3)O[C@@H]2CO)[C@H](O)[C@H](O)[C@H]1O (some centres undefined) | 3.17% [at 9.29 µM] | – | –
CC1(C)CCC[C@]2(C)[C@H]3CC(=O)O[C@]3(C)CC[C@@H]12 | 1.34% | – | –
CCCCOC(=O)NC(=O)C1c2ccccc2Oc2ccccc21 | 1.24% | – | –
NC1CCC(Nc2cc(-c3cccc(NCc4cccc(F)c4)n3)c(Cl)cn2)CC1 (centres undefined) | – | 1.16 µM (active) | –
C=C1OC2CC(C(=O)O)C=CC2NC1=O (centres undefined) | – | – | inactive
O=C(NCc1ccc(F)cc1)C(=O)c1c[nH]c2ccccc12 | -23.3% | – | –
COc1cc(/C=C/C(=O)OC[C@H]2O[C@@](CO)(O[C@H]3O[C@H](CO)[C@@H](O)[C@H](O)[C@H]3O)[C@@H](OC(=O)/C=C/c3ccc(O)c(OC)c3)[C@@H]2O)ccc1O | -7.23% [at 17.3 µM] | – | –
C=CC(=O)Nc1cc(Nc2nccc(-c3c[nH]c4ccccc34)n2)c(OC)cc1N(C)CCN(C)C | – | 6.51 µM (active) | –
CC(=O)O[C@@H]1[C@H](O)[C@@H](O[C@@H]2O[C@@H](C)[C@H](O[C@@H]3OC[C@@H](O)[C@H](O[C@@H]4OC[C@@H](O)[C@H](O)[C@H]4O)[C@H]3O)[C@@H](O[C@@H]3O[C@H](CO)[C@@H](O)[C@H](O)[C@H]3O)[C@H]2O)[C@H](OC(=O)[C@]23CCC(C)(C)C[C@H]2C2=CCC4[C@@]5(C)CC[C@H](O[C@@H]6O[C@H](C(=O)O)[C@@H](O)[C@H](O[C@@H]7OC[C@@H](O)[C@H](O)[C@H]7O)[C@H]6O[C@@H]6O[C@H](CO)[C@H](O)[C@H](O)[C@H]6O)[C@@](C)(C=O)C5CC[C@@]4(C)[C@]2(C)CC3)O[C@@H]1C (some centres undefined) | 9.26% [at 5.11 µM] | – | –
O=[N+]([O-])c1cn2c(n1)OCC(OCc1ccc(OC(F)(F)F)cc1)C2 (centres undefined) | -12.2% | – | –
C=C1CCC2C(C)(C(=O)O)CCCC2(C)C1CC/C(=C\CO)CO (centres undefined) | 7.06% | – | –
Cc1c(C(=O)N2CCOc3ccc(-c4ccc(N)nc4)cc3C2)ccc(S(C)(=O)=O)c1F | – | 10.3 µM (active) | –
CC1(C)CC[C@]2(C(=O)OC3OC(CO)C(O)C(O)C3O)CC[C@]3(C)C(=CCC4[C@@]5(C)CC[C@H](OC6OC(C(=O)O)C(O)C(OC7OC(CO)C(O)C(O)C7O)C6O)C(C)(C)C5CC[C@]43C)C2C1 (some centres undefined) | – | – | inactive [at 9.29 µM]
C/C=C1\[C@H](O[C@@H]2O[C@H](CO)[C@@H](O)[C@H](O)[C@H]2O)OC=C(C(=O)OC)[C@H]1CC(=O)OC[C@H]1O[C@@H](OCCc2ccc(O)cc2)[C@H](O)[C@@H](O)[C@@H]1O | -0.742% [at 17.3 µM] | – | –
